# In the supplement of paper PMC4466140:
# Legend:
# Test in all cases: SPOT peptide array binding signal intensity (averaged, normalized) (arbitrary units (background-subtracted, floor 0; scale differs between SH3 domains)); higher = stronger binding of the SH3 domain to the peptide
# [1] = biological target: AgAbp1
# Procedure, shortened: (§1)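 Spot intensities were captured after detection with anti-GST antibody, an HRP-linked anti-mouse secondary and luminol, and quantified with Genespotter. The probes were GST-fused SH3 domains from four yeast species, produced in E. coli BL21(DE3), purified on glutathione Sepharose and incubated at 10 μg/ml overnight at 4°C on cellulose-bound synthetic 15-mer peptides with cysteines replaced by serines. Binding signal is the normalized, background-subtracted spot intensity averaged over replicates, and its arbitrary units differ between domains.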
# [2] = biological target: AgBbc1
# Procedure, shortened: as §1
# [3] = biological target: AgBem1-D1
# Procedure, shortened: as §1
# [4] = biological target: AgBzz1-D1
# Procedure, shortened: as §1
# [5] = biological target: AgBzz1-D2
# Procedure, shortened: as §1
# [6] = biological target: AgCyk3
# Procedure, shortened: as §1
# [7] = biological target: AgFus1
# Procedure, shortened: as §1
# [8] = biological target: AgHof1
# Procedure, shortened: as §1
# [9] = biological target: AgHse1
# Procedure, shortened: as §1
# [10] = biological target: AgLsb1
# Procedure, shortened: as §1
# [11] = biological target: AgLsb4
# Procedure, shortened: as §1
# [12] = biological target: AgMyo5
# Procedure, shortened: as §1
# [13] = biological target: AgNbp2
# Procedure, shortened: as §1
# [14] = biological target: AgRvs167
# Procedure, shortened: as §1
# [15] = biological target: AgSho1
# Procedure, shortened: as §1
# [16] = biological target: AgSla1-D1-D2
# Procedure, shortened: as §1
# [17] = biological target: AgSla1-D3
# Procedure, shortened: as §1
# [18] = biological target: CaAbp1-D1
# Procedure, shortened: as §1
# [19] = biological target: CaAbp1-D2
# Procedure, shortened: as §1
# [20] = biological target: CaBbc1
# Procedure, shortened: as §1
# [21] = biological target: CaBem1-D1
# Procedure, shortened: as §1
# [22] = biological target: CaBzz1-D1
# Procedure, shortened: as §1
# [23] = biological target: CaBzz1-D2
# Procedure, shortened: as §1
# [24] = biological target: CaCyk3
# Procedure, shortened: as §1
# [25] = biological target: CaFus1
# Procedure, shortened: as §1
# [26] = biological target: CaHof1
# Procedure, shortened: as §1
# [27] = biological target: CaHse1
# Procedure, shortened: as §1
# [28] = biological target: CaLsb1
# Procedure, shortened: as §1
# [29] = biological target: CaLsb4
# Procedure, shortened: as §1
# [30] = biological target: CaMyo5
# Procedure, shortened: as §1
# [31] = biological target: CaNbp2
# Procedure, shortened: as §1
# [32] = biological target: CaRvs167
# Procedure, shortened: as §1
# [33] = biological target: CaRvs167-3
# Procedure, shortened: as §1
# [34] = biological target: CaSho1
# Procedure, shortened: as §1
# [35] = biological target: CaSla1-D1-D2
# Procedure, shortened: as §1
# [36] = biological target: CaSla1-D3
# Procedure, shortened: as §1
# [37] = biological target: ScAbp1
# Procedure, shortened: as §1
# [38] = biological target: ScBbc1
# Procedure, shortened: as §1
# [39] = biological target: ScBem1-D1
# Procedure, shortened: as §1
# [40] = biological target: ScBzz1-D1
# Procedure, shortened: as §1
# [41] = biological target: ScBzz1-D2
# Procedure, shortened: as §1
# [42] = biological target: ScCyk3
# Procedure, shortened: as §1
# [43] = biological target: ScFus1
# Procedure, shortened: as §1
# [44] = biological target: ScHof1
# Procedure, shortened: as §1
# [45] = biological target: ScHse1
# Procedure, shortened: as §1
# [46] = biological target: ScLsb1
# Procedure, shortened: as §1
# [47] = biological target: ScLsb2
# Procedure, shortened: as §1
# [48] = biological target: ScLsb3
# Procedure, shortened: as §1
# [49] = biological target: ScLsb4
# Procedure, shortened: as §1
# [50] = biological target: ScMyo3
# Procedure, shortened: as §1
# [51] = biological target: ScMyo5
# Procedure, shortened: as §1
# [52] = biological target: ScNbp2
# Procedure, shortened: as §1
# [53] = biological target: ScPex13
# Procedure, shortened: as §1
# [54] = biological target: ScRvs167
# Procedure, shortened: as §1
# [55] = biological target: ScSho1
# Procedure, shortened: as §1
# [56] = biological target: ScSla1-D1-D2
# Procedure, shortened: as §1
# [57] = biological target: ScSla1-D3
# Procedure, shortened: as §1
# [58] = biological target: SpAbp1-D1
# Procedure, shortened: as §1
# [59] = biological target: SpBbc1
# Procedure, shortened: as §1
# [60] = biological target: SpBzz1-D1
# Procedure, shortened: as §1
# [61] = biological target: SpBzz1-D2
# Procedure, shortened: as §1
# [62] = biological target: SpCyk3
# Procedure, shortened: as §1
# [63] = biological target: SpHof1
# Procedure, shortened: as §1
# [64] = biological target: SpHof1-2
# Procedure, shortened: as §1
# [65] = biological target: SpHof1-3
# Procedure, shortened: as §1
# [66] = biological target: SpHse1
# Procedure, shortened: as §1
# [67] = biological target: SpLsb1
# Procedure, shortened: as §1
# [68] = biological target: SpLsb4
# Procedure, shortened: as §1
# [69] = biological target: SpMyo1
# Procedure, shortened: as §1
# [70] = biological target: SpNbp2
# Procedure, shortened: as §1
# [71] = biological target: SpPex13
# Procedure, shortened: as §1
# [72] = biological target: SpRvs167
# Procedure, shortened: as §1
# [73] = biological target: SpSla1-D1-D2
# Procedure, shortened: as §1
# [74] = biological target: SpSla1-D3
# Procedure, shortened: as §1
binder,measurement,setting,value
NSVPIMPTLPPRPYI,SPOT peptide array binding signal intensity,[1],≤ 0
same,SPOT peptide array binding signal intensity,[2],394
same,SPOT peptide array binding signal intensity,[3],102
same,SPOT peptide array binding signal intensity,[4],21
same,SPOT peptide array binding signal intensity,[5],≤ 0
same,SPOT peptide array binding signal intensity,[6],9.5
same,SPOT peptide array binding signal intensity,[7],20.5
same,SPOT peptide array binding signal intensity,[8],118
same,SPOT peptide array binding signal intensity,[9],320
same,SPOT peptide array binding signal intensity,[10],26
same,SPOT peptide array binding signal intensity,[11],2370
same,SPOT peptide array binding signal intensity,[12],71.5
same,SPOT peptide array binding signal intensity,[13],192
same,SPOT peptide array binding signal intensity,[14],50.2
same,SPOT peptide array binding signal intensity,[15],21
same,SPOT peptide array binding signal intensity,[16],≤ 0
same,SPOT peptide array binding signal intensity,[17],≤ 0
same,SPOT peptide array binding signal intensity,[18],≤ 0
same,SPOT peptide array binding signal intensity,[19],5
same,SPOT peptide array binding signal intensity,[20],1090
same,SPOT peptide array binding signal intensity,[21],162
same,SPOT peptide array binding signal intensity,[22],103
same,SPOT peptide array binding signal intensity,[23],3
same,SPOT peptide array binding signal intensity,[24],120
same,SPOT peptide array binding signal intensity,[25],293
same,SPOT peptide array binding signal intensity,[26],15
same,SPOT peptide array binding signal intensity,[27],310
same,SPOT peptide array binding signal intensity,[28],3.25
same,SPOT peptide array binding signal intensity,[29],2280
same,SPOT peptide array binding signal intensity,[30],27.5
same,SPOT peptide array binding signal intensity,[31],400
same,SPOT peptide array binding signal intensity,[32],423
same,SPOT peptide array binding signal intensity,[33],≤ 0
same,SPOT peptide array binding signal intensity,[34],260
same,SPOT peptide array binding signal intensity,[35],52
same,SPOT peptide array binding signal intensity,[36],46
same,SPOT peptide array binding signal intensity,[37],≤ 0
same,SPOT peptide array binding signal intensity,[38],128
same,SPOT peptide array binding signal intensity,[39],≤ 0
same,SPOT peptide array binding signal intensity,[40],3
same,SPOT peptide array binding signal intensity,[41],1
same,SPOT peptide array binding signal intensity,[42],≤ 0
same,SPOT peptide array binding signal intensity,[43],40.5
same,SPOT peptide array binding signal intensity,[44],252
same,SPOT peptide array binding signal intensity,[45],26.5
same,SPOT peptide array binding signal intensity,[46],380
same,SPOT peptide array binding signal intensity,[47],128
same,SPOT peptide array binding signal intensity,[48],3460
same,SPOT peptide array binding signal intensity,[49],2610
same,SPOT peptide array binding signal intensity,[50],668
same,SPOT peptide array binding signal intensity,[51],107
same,SPOT peptide array binding signal intensity,[52],210
same,SPOT peptide array binding signal intensity,[53],1530
same,SPOT peptide array binding signal intensity,[54],834
same,SPOT peptide array binding signal intensity,[55],154
same,SPOT peptide array binding signal intensity,[56],2
same,SPOT peptide array binding signal intensity,[57],72
same,SPOT peptide array binding signal intensity,[58],≤ 0
same,SPOT peptide array binding signal intensity,[59],50
same,SPOT peptide array binding signal intensity,[60],78
same,SPOT peptide array binding signal intensity,[61],0.5
same,SPOT peptide array binding signal intensity,[62],6
same,SPOT peptide array binding signal intensity,[63],6.5
same,SPOT peptide array binding signal intensity,[64],34.5
same,SPOT peptide array binding signal intensity,[65],18.8
same,SPOT peptide array binding signal intensity,[66],214
same,SPOT peptide array binding signal intensity,[67],523
same,SPOT peptide array binding signal intensity,[68],4060
same,SPOT peptide array binding signal intensity,[69],378
same,SPOT peptide array binding signal intensity,[70],76.5
same,SPOT peptide array binding signal intensity,[71],25
same,SPOT peptide array binding signal intensity,[72],1070
same,SPOT peptide array binding signal intensity,[73],≤ 0
same,SPOT peptide array binding signal intensity,[74],21.5
